aSyn 5UTR inh – MLPCN primary screen, SNCA 5' untranslated region; alpha-synuclein 5'UTR reporter, inhibitor activity; 300,000 compounds, 0.82% hits; inhibition, % (tested at 7.5 µM); in the data active = inhibition above about 60%; inconclusive = no clear call, values can overlap the other calls;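 also: H4 neuroglioblastoma cells stably carrying SNCA 5'UTR luciferase fusion; 0% = DMSO wells and 100% = positive control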
Jurkat NFkB inh – inhibitors of induced NF-kB luciferase reporter, primary screen, TCR NF-kB activation inhibitor project, cell-based, luminescence, uHTS; Jurkat, PMA/ionomycin-induced NF-kB luciferase reporter; inhibition, % at 4 µM; 330,000 compounds, 0.53% hits; in the data active = inhibition above about 50%
697 NFkB inh – inhibitors of PMA/ionomycin-induced NF-kB reporter, 697 cells, primary screen, B-cell NF-kB inhibitor project, cell-based, luminescence, uHTS; 330,000 compounds, 0.33% hits; inhibition, % at 4 µM; 697 B-cell NF-kB luciferase reporter, 16 h; in the data active = inhibition above about 35%
CSC inhib – cancer stem cell viability inhibitors, primary screen, luminescence. cancer stem cell-like cells viability. inhibition, % at 7.5 µM. 300,000 compounds, 1.1% hits. AID 2717, 2010; in the data active = inhibition above about 75%; inconclusive = no clear call, values can overlap the other calls; tested in HMLE shEcad cells
Gli-Sufu block – Gli-Sufu pathway antagonists, primary screen, luciferase luminescence, Sufu-KO-LIGHT cells, uHTS; Sufu-KO-LIGHT fibroblasts, Gli luciferase reporter luminescence; 340,000 compounds, 0.74% hits; inhibition, % at 5 µM;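 active = inhibition above about 55%, limit read from the data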;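 also: 0% = DMSO-treated cells and 100% = wells with medium but no cells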
Mdm2 MdmX PPI – inhibitors of human Mdm2-MdmX association, primary screen, cell-based, luminescence, split luciferase, SaOS-2, uHTS; SaOS-2 split-luciferase Mdm2/MdmX complementation; 330,000 compounds, 3% hits; inhibition, % at 8 µM; AID 485346, 2010; Protein Mdm4 (Homo sapiens) + E3 ubiquitin-protein ligase Mdm2 (Homo sapiens), …;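 active = inhibition of at least 50% at 8 µM in the primary screen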
Mdm2-MdmX conf – Mdm2-MdmX complex disruptors, retested hits, confirmation, luminescence, single concentration | shares compounds with Mdm2 MdmX PPI | Mdm2-MdmX binding, luminescent assay | inhibition, % at 8 µM | 10,000 compounds, 55% hits | AID 489028, 2010; in the data active = inhibition above about 40%
Full FLuc ctr – full-length luciferase signal inhibition, confirmation, counter-screen for Mdm2/MdmX interaction inhibitor project, cell-based, single concentration, SaOS-2. shares compounds with Mdm2 MdmX PPI. SaOS-2 full-length luciferase counterscreen, luminescence. inhibition, % at 8 µM. 6,200 compounds, 77% hits;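 active = mean inhibition at 8 µM reaching about 37%, which flags the compound as non-specific, limit read from the data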;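 also: p53-null SaOS-2 cells with luciferase driven by a doxycycline-inducible promoter; compound on cells about two nights before reading with doxycycline added after day one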
* marks the source's active call; other numbers are inactive results; i = inactive; ? = inconclusive; · = not tested or not shown. Hits are enriched below; roughly 4.5% of the tested compounds scored in any of these assays.

SMILES | aSyn 5UTR inh | Jurkat NFkB inh | 697 NFkB inh | CSC inhib | Gli-Sufu block | Mdm2 MdmX PPI | Mdm2-MdmX conf | Full FLuc ctr
CC(C)NC(=O)c1ccc(CN2CCC(Cc3ccccc3)CC2)cc1 | -26.3 | 7.5 | -1.7 | -14.6 | 29.8 | 8.9 | · | ·
Cc1ccc2sc(N(CCCN(C)C)C(=O)c3ccc(S(=O)(=O)N4CCCCCC4)cc3)nc2c1C | -33.3 | -17.1 | -10.6 | 77.1* | 18.0 | 62.6* | 36.5 | 88.6*
CCCCCn1c(C(C)NC(=O)CCC)nc2ccccc21 (centres undefined) | 0.5 | 10.5 | 12.9 | -12.6 | 4.5 | 9.1 | · | ·
O=C(c1ccc(Cl)c(Cl)c1)N1CCC(=O)N(C(COCc2ccccc2)Cc2ccccc2)CC1 (centres undefined) | 22.7 | 14.3 | 8.4 | 37.6 | 29.0 | 61.0* | 48.1* | 89.8*
COc1cc2ccccc2cc1C(=O)N(CCN(C)C)c1nc2c(C)cccc2s1 | 4.5 | 14.5 | 9.7 | 10.1 | 24.1 | 38.3 | · | ·
COc1ccc(CCNC(=O)COC(=O)c2ccc(N3CCCC3=O)cc2)cc1 | -3.7 | 12.4 | 13.5 | · | -2.8 | -34.9 | · | ·
Cc1cccc(NC(=O)c2nc[nH]c2C(=O)NCCCCNC(=O)c2[nH]cnc2C(=O)Nc2cccc(C)c2)c1 | · | 2.9 | 18.6 | 40.3 | 7.2 | 74.9* | 3.7 | ·
Cc1ccc(OCCn2cnc3c(N)ncnc32)cc1 | -14.3 | -1.7 | -77.0 | -31.6 | -9.6 | 71.9* | 11.3 | ·
COc1ccc(CN2C(=O)Cc3c2nc(N)c2c(N)nc(N4CCCCC4)c(C#N)c32)cc1 | 12.6 | -1.4 | -25.2 | · | · | -6.0 | · | ·
Cc1nc2c3ccccc3n(CCN3CCCCC3)c2s1 | 22.9 | 11.0 | 14.7 | -3.3 | · | 8.5 | · | ·
O=C(Nc1ccc2c(c1)OCO2)c1ccc2c(c1)OCO2 | 12.1 | -135.9 | -152.5 | 11.5 | -62.6 | -69.3 | · | ·
COc1cc2c3nnc(-c4ccc(F)cc4)c-3cn(Cc3cccc(C)c3)c2cc1OC | 16.1 | 6.2 | -26.2 | 17.6 | 6.2 | 96.5* | 99.2* | 86.9*
COc1ccccc1OCC(=O)N/N=C/c1c(O)ccc2ccccc12 | ? | 44.2 | -9.9 | 47.9 | · | 81.7* | 78.5* | 27.8
O=C(OCc1cccc(Cl)c1)c1cc(S(=O)(=O)N2CCCCC2)ccc1N1CCOCC1 | -6.4 | 7.6 | -0.3 | 19.0 | 27.3 | 23.8 | · | ·
COc1ccc(NS(=O)(=O)c2cc(NC(=O)c3cc(F)c(F)cc3Cl)ccc2N2CCOCC2)cc1 | · | 12.2 | 5.7 | -3.6 | -30.9 | 51.4* | 12.1 | ·
O=C(CCl)N1CCN(S(=O)(=O)Cc2ccccc2)CC1 | · | -23.4 | 11.0 | · | -27.3 | 70.7* | 25.2 | ·
CCCCCn1c(N)c(-c2nc3ccccc3s2)c2c([N+](=O)[O-])nn(CC)c(=O)c21 | 32.1 | 4.0 | -1.3 | 30.7 | -2.3 | 92.2* | -17.1 | ·
N#Cc1cccc(C(=O)Nc2cc(S(=O)(=O)N3CCOCC3)ccc2N2CCCC2)c1 | · | -0.5 | 22.4 | -1.2 | 6.3 | 30.9 | · | ·
CN(Cc1ccccc1)S(=O)(=O)c1ccc(Cl)c(C(=O)NCCCN2CCOCC2)c1 | -1.2 | -10.1 | -33.5 | 55.4 | 7.3 | 8.2 | · | ·
Nc1nnc(SCC(=O)NN2C(=O)NC3(CCCCC3)C2=O)s1 | -15.3 | 5.9 | -0.3 | -5.8 | -6.9 | -21.8 | · | ·
NC(=O)N=Nc1c2[nH]c3ccccc3nc-2c2ccccc12 | i | -33.2 | 10.7 | 58.4 | -14.7 | 81.6* | 52.4* | 65.4*
CCOc1ccc(/C=N/NC(=S)Nc2c(C)cccc2C)cc1 | 14.5 | -6.7 | -14.3 | 6.1 | -1.6 | 51.5* | 15.2 | ·
CCc1nnc(NC(=O)CCN2C(=O)C3CCCCC3C2=O)s1 (centres undefined) | 10.9 | 1.4 | -5.4 | -4.6 | -15.4 | -11.9 | · | ·
Cc1cc(C)c2nc(N(CCCN(C)C)C(=O)c3ccc(S(=O)(=O)N4CCCCCC4)cc3)sc2c1 | -5.9 | 1.7 | -13.1 | 0.3 | 25.9 | 79.8* | 49.5* | 70.5*
Oc1ccc(C[C@H]2CNCCN2CCc2cc(C(F)(F)F)cc(C(F)(F)F)c2)cc1 | -12.1 | 11.8 | -5.6 | 52.6 | -1.1 | 57.7* | 12.2 | ·
SMILES | aSyn 5UTR inh | Jurkat NFkB inh | 697 NFkB inh | CSC inhib | Gli-Sufu block | Mdm2 MdmX PPI | Mdm2-MdmX conf | Full FLuc ctr
COc1cc(NC(=O)c2cccc(C)c2)ccc1NC(=O)c1cc2ccccc2o1 | -13.4 | 1.3 | -36.1 | 15.9 | -43.6 | 66.9* | 36.0 | 80.6*
COc1ccc(-c2oc3ncnc(NCCCN4CCOCC4)c3c2-c2ccc(OC)cc2)cc1 | 44.4 | 9.6 | 2.1 | 20.3 | 4.8 | 60.1* | 30.6 | ·
COc1cccc(-c2ccc(C#N)c(OC(=O)c3c(Cl)cccc3Cl)n2)c1 | -74.1 | 25.2 | 1.1 | 76.5* | 14.7 | 83.2* | 35.9 | ·
CCOC(=O)Cc1csc(NC(=O)c2ccc3ncsc3c2)n1 | -59.8 | -38.5 | -46.6 | -2.6 | -40.1 | 5.8 | · | ·
O=C(NCc1ccco1)c1cccc2c1C(=O)c1ccc(/C=C/c3ccccc3)cc1S2(=O)=O | · | 47.3 | -9.7 | 44.0 | 2.0 | 53.5* | 46.6* | 68.8*
CSCc1ccc(C(=O)N2CCC(N3CCC(C(=O)NC(C)C)CC3)CC2)o1 | -5.5 | 0.8 | -8.7 | 1.0 | 8.1 | 6.3 | · | ·
Nc1ccc(C(=O)n2c3ccccc3c3ccccc32)cc1 | 116.7* | 45.1 | 26.7 | 17.5 | 8.0 | 60.4* | 57.5* | 62.6*
CCNc1ccc(C(=O)OCC)cc1NC(=O)c1cccc(N(C)C)c1 | 34.6 | 32.3 | -20.0 | · | -5.0 | 57.9* | 54.4* | 65.4*
CN1CCN(Cc2cn(C)nc2-c2ccccc2F)CC1c1ccccc1 (centres undefined) | 18.3 | -1.7 | 20.9 | 4.0 | 18.8 | -36.9 | · | ·
COc1ccc(C(CCN2CCOCC2)c2c(O)cc(OC)cc2OC)cc1 (centres undefined) | 7.7 | 13.5 | 16.2 | -1.2 | -13.6 | 9.2 | · | ·
Cc1ccc2cc(CN(CCCN(C)C)C(=O)NCc3ccccc3)c(=O)[nH]c2c1C | -14.7 | -42.9 | -51.7 | -10.6 | -11.2 | 23.4 | · | ·
N/C(=N\O)c1ccc(N2CCN(c3ncccc3C(F)(F)F)CC2)nc1 | -97.8 | -46.4 | -121.3 | 18.8 | -15.8 | -37.9 | · | ·
COC(=O)Nc1sc2c(c1C(N)=O)CCC(C)C2 (centres undefined) | 0.7 | -7.3 | -9.4 | -1.0 | 2.0 | 5.9 | · | ·
CCC/C(C)=N/NC(=O)c1ccccc1O | -52.9 | -5.8 | 5.7 | -13.8 | -7.3 | 14.4 | · | ·

Bioassay records (PubChem BioAssay)
